Results: the supplement of paper PMC10849652
The full data set covers some 8,800 targets. This sample favours those with a hit. About 0.5% of all pairs of compound and target were hits.

Legend:
Assay in all cases: log2 fold change, soluble protein after heating vs DMSO (PISA); higher = thermal stabilisation; K562 lysate, 10 uM; active = over 0.2 and 3.5 SD of the protein, either way, in both replicates (recomputed)
[1] = compound: Cc1cn(-c2cc(NC(=O)c3ccc(C)c(Nc4nccc(-c5cccnc5)n4)c3)cc(C(F)(F)F)c2)cn1 [nilotinib]
Outline: (§1)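 K562 pellets were dounce-homogenised in PBS pH 7.4 containing 1 mM MgCl2, and the crude extract, at 1 mg/mL protein, was exposed to 10 μM compound for 30 min. Aliquots were heated for 3 min across 48°C-58°C, pooled, brought to 0.5% NP-40 at 4°C and spun at 21,000xg for 90 min, with the supernatant taken as soluble protein. TMTpro 16plex LC-MS/MS with equalised channel sums quantified that protein. Values are log-two fold changes in thermal stability relative to solvent controls, taken from duplicates.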

[2] = compound: Cc1nc(Nc2n[nH]c3c2CN(C(=O)N[C@H](CN(C)C)c2ccccc2)C3(C)C)c2sccc2n1
Outline: as §1

[3] = compound: Cc1nc(Nc2ncc(C(=O)Nc3c(C)cccc3Cl)s2)cc(N2CCN(CCO)CC2)n1 [dasatinib]
Outline: as §1

[4] = compound: Cc1ncc(-c2ccnc(Nc3ccc(S(C)(=O)=O)cc3)n2)n1C(C)C
Outline: as §1

[5] = compound: Cn1cc(-c2ccc3c(c2)CCN3C(=O)Cc2cccc(C(F)(F)F)c2)c2c(N)ncnc21
Outline: as §1

[6] = compound: Cn1cc(CNCC2CCN(c3ncc(C(=O)NO)cn3)CC2)c2ccccc21 [quisinostat]
Outline: as §1

[7] = compound: Cn1cncc1[C@@](N)(c1ccc(Cl)cc1)c1ccc2c(c1)c(-c1cccc(Cl)c1)cc(=O)n2C [tipifarnib]
Outline: as §1

[8] = compound: NC(=O)Nc1cc(-c2cccc(F)c2)sc1C(=O)N[C@H]1CCCNC1
Outline: as §1

[9] = compound: NC(=O)c1cnc(N[C@@H]2CCCC[C@@H]2N)nc1Nc1cccc(-n2nccn2)c1
Outline: as §1

[10] = compound: NC1(c2ccc(-c3nc4ccn5c(=O)[nH]nc5c4cc3-c3ccccc3)cc2)CCC1
Outline: as §1

Measured: log2 fold change

CMIP (UniProt Q8IY22)
inactive: [1] -0.034 | [2] 0.023 | [3] -0.063 | [4] 0.016 | [5] 0.008 | [6] -0.052 | [7] -0.045 | [8] 0.075 | [9] -0.008 | [10] -0.036

CLIP1 isoform 1 (UniProt P30622)
inactive: [1] -0.01 | [2] 0.01 | [3] 0.022 | [4] 0.013 | [5] 0.001 | [6] 0.008 | [7] 0.002 | [8] -0.004 | [9] -0.002 | [10] -0.002

DDX54 isoform 2 (UniProt Q8TDD1)
inactive: [1] 0.047 | [2] -0.035 | [3] 0.002 | [4] 0.019 | [5] 0.089 | [6] 0.042 | [7] -0.023 | [8] 0.021 | [9] 0.001 | [10] 0.011

CSTB (UniProt P04080)
Chain of UniProt P04080 (P04080 whole entry, looked up): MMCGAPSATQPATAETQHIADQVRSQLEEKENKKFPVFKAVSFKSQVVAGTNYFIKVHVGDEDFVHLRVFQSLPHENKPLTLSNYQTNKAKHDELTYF
inactive: [1] 0.057 | [2] 0.009 | [3] -0.017 | [4] 0.079 | [5] -0.022 | [6] -0.206 | [7] -0.008 | [8] -0.004 | [9] -0.055 | [10] -0.005

COX7B (UniProt P24311)
Chain of UniProt P24311 (P24311 whole entry, looked up): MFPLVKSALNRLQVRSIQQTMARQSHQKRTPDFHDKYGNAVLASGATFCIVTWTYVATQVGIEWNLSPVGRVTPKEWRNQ
inactive: [1] 0.001 | [2] 0.017 | [3] -0.008 | [4] 0.016 | [5] 0.025 | [6] 0.047 | [7] 0.023 | [8] -0.03 | [9] -0.047 | [10] 0

CSNK1G3 (UniProt Q9Y6M4)
inactive: [1] -0.029 | [3] 0.002 | [5] 0.014 | [6] -0.067 | [7] 0.001 | [9] 0 | [10] 0.086
active: [2] 0.428 | [4] 0.388 | [8] 0.397

CSNK1A1 (UniProt P48729)
Chain of UniProt P48729 (P48729 whole entry, looked up): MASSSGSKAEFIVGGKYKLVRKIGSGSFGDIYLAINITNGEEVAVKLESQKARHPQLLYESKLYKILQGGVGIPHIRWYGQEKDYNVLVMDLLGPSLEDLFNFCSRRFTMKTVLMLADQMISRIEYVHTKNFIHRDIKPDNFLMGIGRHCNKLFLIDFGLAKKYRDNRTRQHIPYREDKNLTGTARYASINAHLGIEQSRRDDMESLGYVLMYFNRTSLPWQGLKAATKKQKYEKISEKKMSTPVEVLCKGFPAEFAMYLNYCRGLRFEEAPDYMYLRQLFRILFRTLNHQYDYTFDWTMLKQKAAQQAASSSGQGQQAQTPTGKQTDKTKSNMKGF
inactive: [1] -0.04 | [2] 0.045 | [3] 0.088 | [4] 0.123 | [5] -0.039 | [6] -0.04 | [7] -0.019 | [8] 0.197 | [9] 0.018 | [10] -0.07

COG5 isoform 2 (UniProt Q9UP83)
inactive: [1] -0.023 | [2] 0.057 | [3] -0.153 | [4] -0.003 | [5] 0.037 | [6] -0.031 | [7] -0.019 | [8] 0.043 | [9] -0.081 | [10] -0.12

DNAAF5 (UniProt Q86Y56)
inactive: [1] -0.015 | [2] 0.004 | [3] -0.118 | [4] -0.024 | [5] 0.007 | [6] -0.1 | [7] -0.002 | [8] 0.073 | [9] 0.006 | [10] 0.024

CSNK2B (UniProt P67870)
Chain of UniProt P67870 (P67870 whole entry, looked up): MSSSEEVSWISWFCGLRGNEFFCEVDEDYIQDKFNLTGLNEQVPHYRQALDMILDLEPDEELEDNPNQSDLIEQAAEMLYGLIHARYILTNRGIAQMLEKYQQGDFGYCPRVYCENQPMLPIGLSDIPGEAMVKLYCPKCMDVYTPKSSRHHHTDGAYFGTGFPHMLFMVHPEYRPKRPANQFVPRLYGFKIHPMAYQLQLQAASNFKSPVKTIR
inactive: [1] 0.086 | [2] -0.029 | [3] -0.014 | [4] 0.034 | [5] -0.006 | [6] -0.005 | [7] -0.058 | [8] 0.028 | [9] 0.042 | [10] -0.049

COG3 (UniProt Q96JB2)
inactive: [1] -0.02 | [2] -0.023 | [3] -0.13 | [4] -0.002 | [5] 0.023 | [6] -0.097 | [7] 0.022 | [8] 0.044 | [9] 0.024 | [10] -0.083

DONSON (UniProt Q9NYP3)
inactive: [1] 0.035 | [2] 0.004 | [3] -0.031 | [4] 0.066 | [5] -0.035 | [6] -0.051 | [7] -0.024 | [8] -0.003 | [9] -0.022 | [10] 0.082

DIAPH3 (UniProt Q9NSV4)
Chain of UniProt Q9NSV4 (Q9NSV4 whole entry, looked up): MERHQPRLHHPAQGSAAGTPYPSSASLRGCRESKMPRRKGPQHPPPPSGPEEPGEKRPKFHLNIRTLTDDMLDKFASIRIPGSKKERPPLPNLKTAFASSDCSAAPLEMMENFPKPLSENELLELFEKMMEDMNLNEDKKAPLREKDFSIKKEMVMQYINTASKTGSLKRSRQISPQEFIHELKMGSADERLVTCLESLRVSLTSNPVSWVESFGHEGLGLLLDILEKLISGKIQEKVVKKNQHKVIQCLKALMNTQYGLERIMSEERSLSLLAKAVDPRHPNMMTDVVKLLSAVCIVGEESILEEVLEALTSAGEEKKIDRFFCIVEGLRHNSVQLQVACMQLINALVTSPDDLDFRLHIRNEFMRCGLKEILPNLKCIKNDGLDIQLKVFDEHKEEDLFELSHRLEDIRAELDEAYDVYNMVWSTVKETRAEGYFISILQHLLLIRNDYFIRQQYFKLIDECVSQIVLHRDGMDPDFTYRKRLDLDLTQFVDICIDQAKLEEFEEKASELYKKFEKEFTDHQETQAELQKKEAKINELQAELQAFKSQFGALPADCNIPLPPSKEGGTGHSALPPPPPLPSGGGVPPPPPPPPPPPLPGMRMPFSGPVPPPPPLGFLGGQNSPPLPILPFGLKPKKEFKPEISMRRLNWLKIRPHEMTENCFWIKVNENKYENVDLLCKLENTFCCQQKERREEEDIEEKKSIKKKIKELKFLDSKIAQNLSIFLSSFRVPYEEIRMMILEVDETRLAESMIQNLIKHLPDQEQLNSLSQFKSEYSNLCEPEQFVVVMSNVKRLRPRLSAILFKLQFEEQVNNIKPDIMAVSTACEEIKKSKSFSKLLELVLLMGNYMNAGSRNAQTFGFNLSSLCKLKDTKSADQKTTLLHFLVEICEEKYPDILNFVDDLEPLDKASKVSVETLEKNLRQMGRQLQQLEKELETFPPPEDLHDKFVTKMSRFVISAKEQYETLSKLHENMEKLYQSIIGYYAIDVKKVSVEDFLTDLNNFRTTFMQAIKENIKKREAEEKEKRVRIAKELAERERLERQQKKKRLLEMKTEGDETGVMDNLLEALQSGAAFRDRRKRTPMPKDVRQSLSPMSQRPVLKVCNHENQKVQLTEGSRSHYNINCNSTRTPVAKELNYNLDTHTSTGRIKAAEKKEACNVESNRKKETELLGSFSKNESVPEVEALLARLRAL
inactive: [1] -0.019 | [2] 0.019 | [3] -0.167 | [4] -0.021 | [5] 0.029 | [6] -0.093 | [7] -0.041 | [8] 0.057 | [9] 0.077 | [10] 0.019

DNAJC5 (UniProt Q9H3Z4)
inactive: [1] -0.136 | [2] -0.043 | [3] -0.002 | [4] 0.008 | [5] -0.029 | [6] -0.05 | [7] 0.043 | [8] -0.045 | [9] 0.062 | [10] 0.024

CSPP1 (UniProt Q1MSJ5)
inactive: [1] -0.105 | [2] -0.014 | [3] 0.046 | [4] 0.011 | [5] -0.062 | [6] 0.026 | [7] 0.078 | [8] 0.015 | [9] -0.227 | [10] 0.011

CSK (UniProt P41240)
active: [3] 0.578 | [8] 0.646
inactive: [1] 0.144 | [2] 0.125 | [4] 0.002 | [5] 0.102 | [6] -0.08 | [7] -0.041 | [9] 0.071 | [10] -0.043

CNK3/IPCEF1 isoform 2 (UniProt G9CGD6)
inactive: [3] -0.131 | [5] 0.002 | [10] 0.168

COL12A1 (UniProt Q99715)
inactive: [3] -0.097 | [5] 0.198 | [6] -0.056 | [8] 0.166 | [9] 0.827 | [10] -0.154

CLASP2 (UniProt O75122)
inactive: [1] 0.013 | [2] -0.14 | [4] -0.061 | [6] -0.135 | [7] -0.242 | [8] -0.058 | [9] 0.205

DNA2 (UniProt P51530)
inactive: [1] 0.011 | [2] 0.007 | [3] 0.069 | [4] 0.005 | [5] 0.05 | [6] -0.069 | [7] -0.04 | [8] 0.043 | [10] 0.067

DBF4 (UniProt Q9UBU7)
inactive: [1] 0.05 | [2] 0 | [3] 0.091 | [4] 0.17 | [5] -0.021 | [6] 0.038 | [7] -0.146 | [8] 0.043 | [10] 0.07

DDAH1 (UniProt O94760)
inactive: [3] -0.244 | [5] 0.174 | [6] -0.013 | [8] -0.003 | [9] -0.034 | [10] -0.016

CNOT4 isoform 9 (UniProt O95628)
inactive: [3] -0.062 | [5] -0.052 | [6] 0.17 | [8] -0.058 | [9] 0.081 | [10] -0.024

CSDE1 isoform 3 (UniProt O75534)
inactive: [1] 0.064 | [2] -0.135 | [4] 0.016 | [6] 0.022 | [7] -0.02 | [8] -0.085 | [9] -0.021

CSNK2A1, A0A2R8Y4D6
inactive: [9] 0.085

CNTN4 (UniProt Q8IWV2)
inactive: [1] 0.127 | [2] -0.06 | [4] 0.306 | [7] -0.006 | [8] 0.151 | [9] 0.072 | [10] -0.024
active: [6] -0.561

CSRP2 (UniProt Q16527)
inactive: [6] -0.012 | [8] 0.068

DNAH5 (UniProt Q8TE73)
inactive: [1] -0.029 | [2] -0.036 | [3] -0.072 | [4] -0.013 | [5] -0.156 | [7] -0.128 | [9] -0.073 | [10] -0.049

COPS9 (UniProt Q8WXC6)
inactive: [9] -0.074 | [10] 0.214

CLIP1, A0A3B3ITA2
inactive: [6] -0.169 | [8] 0.017

CNOT2 (UniProt F8VRS8)
inactive: [10] -0.122

DLGAP5 isoform 3 (UniProt Q15398)
inactive: [3] 0.017 | [5] 0.18

DPY19L3 (UniProt Q6ZPD9)
inactive: [6] -0.103 | [8] 0.034 | [9] 0.045
active: [10] -0.683

CYP2S1 isoform 2 (UniProt Q96SQ9)
inactive: [3] 0.116 | [5] 0.093 | [6] 0.014 | [8] -0.135 | [9] 0.054 | [10] -0.056

CORO7 (UniProt P57737)
inactive: [1] -0.102 | [2] 0.136 | [3] 0.024 | [4] -0.072 | [5] 0.119 | [6] 0.171 | [7] -0.051 | [8] 0.088 | [10] 0.183

CPLX1 (UniProt O14810)
active: [3] 1.05
inactive: [5] -0.134 | [9] 0.178

DHX32 (UniProt Q7L7V1)
inactive: [1] -0.025 | [2] -0.027 | [4] -0.044 | [6] -0.015 | [7] -0.061 | [8] 0.142 | [10] 0.108

DALRD3 (UniProt Q5D0E6)
inactive: [9] -0.03 | [10] 0.207

COL6A3 (UniProt P12111)
Chain of UniProt P12111 (P12111 whole entry, looked up): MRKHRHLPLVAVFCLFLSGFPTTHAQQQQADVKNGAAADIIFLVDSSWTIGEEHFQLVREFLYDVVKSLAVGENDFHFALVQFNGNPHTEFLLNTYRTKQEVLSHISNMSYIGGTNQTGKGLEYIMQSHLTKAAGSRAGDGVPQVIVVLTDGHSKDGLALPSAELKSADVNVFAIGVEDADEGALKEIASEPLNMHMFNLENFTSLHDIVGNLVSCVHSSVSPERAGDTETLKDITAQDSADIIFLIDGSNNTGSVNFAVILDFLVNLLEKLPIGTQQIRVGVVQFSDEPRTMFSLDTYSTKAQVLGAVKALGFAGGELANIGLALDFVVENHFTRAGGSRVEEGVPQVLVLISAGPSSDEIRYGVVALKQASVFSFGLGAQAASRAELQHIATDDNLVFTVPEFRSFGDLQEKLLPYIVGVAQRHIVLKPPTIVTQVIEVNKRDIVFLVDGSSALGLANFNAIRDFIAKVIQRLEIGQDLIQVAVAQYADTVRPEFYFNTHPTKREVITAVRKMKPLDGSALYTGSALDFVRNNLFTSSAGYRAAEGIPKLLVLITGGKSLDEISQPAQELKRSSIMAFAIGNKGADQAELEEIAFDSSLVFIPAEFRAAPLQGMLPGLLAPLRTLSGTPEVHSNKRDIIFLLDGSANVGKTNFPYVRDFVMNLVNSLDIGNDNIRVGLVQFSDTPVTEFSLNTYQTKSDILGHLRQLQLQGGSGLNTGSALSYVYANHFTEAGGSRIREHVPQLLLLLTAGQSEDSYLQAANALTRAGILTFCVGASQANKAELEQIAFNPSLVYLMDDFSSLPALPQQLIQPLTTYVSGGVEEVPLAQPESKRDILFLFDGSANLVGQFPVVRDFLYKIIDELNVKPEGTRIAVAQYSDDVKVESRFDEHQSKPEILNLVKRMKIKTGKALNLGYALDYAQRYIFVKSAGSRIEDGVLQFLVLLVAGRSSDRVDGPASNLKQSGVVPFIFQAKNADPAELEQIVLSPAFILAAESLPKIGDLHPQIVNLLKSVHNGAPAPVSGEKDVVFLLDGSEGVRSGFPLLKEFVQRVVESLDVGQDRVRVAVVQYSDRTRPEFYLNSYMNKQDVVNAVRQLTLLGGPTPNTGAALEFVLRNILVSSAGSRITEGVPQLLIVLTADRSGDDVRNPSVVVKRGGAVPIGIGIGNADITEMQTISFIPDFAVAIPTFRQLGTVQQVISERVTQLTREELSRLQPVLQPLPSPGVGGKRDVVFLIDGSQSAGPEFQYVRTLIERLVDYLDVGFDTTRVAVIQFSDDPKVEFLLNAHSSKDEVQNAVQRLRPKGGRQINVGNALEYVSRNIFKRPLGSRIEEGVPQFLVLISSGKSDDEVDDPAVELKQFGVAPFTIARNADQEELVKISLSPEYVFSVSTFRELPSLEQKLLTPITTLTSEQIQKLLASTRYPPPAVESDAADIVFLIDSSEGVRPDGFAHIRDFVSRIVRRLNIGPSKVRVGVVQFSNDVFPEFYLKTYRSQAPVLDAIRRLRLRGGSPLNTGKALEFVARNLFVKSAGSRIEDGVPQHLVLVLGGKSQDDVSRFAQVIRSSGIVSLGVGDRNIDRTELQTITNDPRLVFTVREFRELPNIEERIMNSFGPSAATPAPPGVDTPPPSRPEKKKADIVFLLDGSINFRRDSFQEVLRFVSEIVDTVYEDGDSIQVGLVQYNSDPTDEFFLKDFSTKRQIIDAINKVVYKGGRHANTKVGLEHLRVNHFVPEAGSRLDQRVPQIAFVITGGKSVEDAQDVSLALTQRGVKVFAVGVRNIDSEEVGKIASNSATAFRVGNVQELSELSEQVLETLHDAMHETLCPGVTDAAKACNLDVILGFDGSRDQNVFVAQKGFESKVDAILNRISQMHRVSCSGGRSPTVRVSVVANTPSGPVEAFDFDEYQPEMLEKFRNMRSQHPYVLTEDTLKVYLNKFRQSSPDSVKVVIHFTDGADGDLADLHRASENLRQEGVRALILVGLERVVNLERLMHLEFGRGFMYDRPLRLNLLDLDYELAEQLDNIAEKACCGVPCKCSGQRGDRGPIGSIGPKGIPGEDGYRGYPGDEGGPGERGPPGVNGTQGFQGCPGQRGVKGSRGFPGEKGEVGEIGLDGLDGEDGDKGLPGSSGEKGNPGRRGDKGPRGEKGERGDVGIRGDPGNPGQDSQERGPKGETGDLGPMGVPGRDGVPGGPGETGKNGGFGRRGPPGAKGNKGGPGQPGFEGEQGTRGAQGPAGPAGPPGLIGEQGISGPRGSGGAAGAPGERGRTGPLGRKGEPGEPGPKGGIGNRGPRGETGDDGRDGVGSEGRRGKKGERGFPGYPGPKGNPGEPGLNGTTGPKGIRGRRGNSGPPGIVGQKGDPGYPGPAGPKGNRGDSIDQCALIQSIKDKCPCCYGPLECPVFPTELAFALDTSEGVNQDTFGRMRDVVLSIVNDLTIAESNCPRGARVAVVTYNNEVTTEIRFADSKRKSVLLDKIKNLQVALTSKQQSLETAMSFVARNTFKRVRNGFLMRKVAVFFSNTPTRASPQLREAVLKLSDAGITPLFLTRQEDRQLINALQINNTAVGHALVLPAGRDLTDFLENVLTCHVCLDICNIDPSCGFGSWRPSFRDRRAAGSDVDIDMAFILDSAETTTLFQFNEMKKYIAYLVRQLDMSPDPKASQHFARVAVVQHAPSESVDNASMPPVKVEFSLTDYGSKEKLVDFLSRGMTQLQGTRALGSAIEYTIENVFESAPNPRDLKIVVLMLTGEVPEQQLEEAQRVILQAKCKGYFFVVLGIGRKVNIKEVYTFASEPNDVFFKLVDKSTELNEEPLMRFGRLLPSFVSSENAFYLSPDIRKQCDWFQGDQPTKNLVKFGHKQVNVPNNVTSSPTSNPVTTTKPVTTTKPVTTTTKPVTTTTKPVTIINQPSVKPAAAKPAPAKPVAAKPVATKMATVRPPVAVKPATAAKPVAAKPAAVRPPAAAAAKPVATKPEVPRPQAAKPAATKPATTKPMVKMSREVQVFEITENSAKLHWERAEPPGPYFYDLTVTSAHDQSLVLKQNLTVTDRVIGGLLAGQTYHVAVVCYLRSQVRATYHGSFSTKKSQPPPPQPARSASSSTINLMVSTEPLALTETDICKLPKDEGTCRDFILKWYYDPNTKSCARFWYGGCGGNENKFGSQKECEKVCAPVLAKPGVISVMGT
inactive: [1] 0.05 | [2] 0.151 | [3] 0.032 | [4] 0.02 | [5] -0.055 | [6] 0.123 | [7] -0.009 | [8] 0 | [10] -0.155

CRLS1 (UniProt Q9UJA2)
inactive: [1] 0.1 | [2] -0.096 | [4] -0.143 | [6] -0.122 | [7] -0.01 | [8] 0.066 | [9] -0.018 | [10] -0.067

CSAD isoform 3 (UniProt Q9Y600)
inactive: [6] -0.035 | [8] -0.001 | [10] -0.153

DDX4 (UniProt Q9NQI0)
inactive: [1] -0.108 | [2] 0.043 | [3] 0.014 | [4] -0.085 | [5] 0.076 | [7] 0.028 | [9] 0.062 | [10] 0.059

CNNM2 (UniProt Q9H8M5)
inactive: [3] -0.021 | [5] -0.044 | [6] 0.217 | [8] -0.077 | [9] -0.001 | [10] -0.006

DAZAP1 (UniProt K7EQ02)
inactive: [1] -0.221 | [2] 0.096 | [4] 0.119 | [7] -0.039

CYP4V2 (UniProt Q6ZWL3)
inactive: [3] -0.041 | [5] 0.049 | [6] 0.103 | [8] -0.026 | [9] -0.101 | [10] -0.033

CUX1 isoform 2 (UniProt Q13948)
inactive: [3] 0.001 | [5] 0.101 | [6] 0.072 | [8] -0.026 | [9] -0.073 | [10] 0.012

CLASP1 isoform 4 (UniProt Q7Z460)
inactive: [1] -0.113 | [2] 0.126 | [4] 0.09 | [7] -0.301 | [10] 0.111

CSNK1A1 isoform 3 (UniProt P48729)
inactive: [3] 0.048 | [5] -0.183

DIAPH1 (UniProt H9KV28)
inactive: [1] -0.027 | [2] -0.122 | [4] 0.053 | [6] -0.093 | [7] -0.051 | [8] -0.001 | [9] 0.05 | [10] 0.111

CHMP4A (UniProt H0YIN6)
inactive: [3] 0.294 | [5] -0.06 | [6] -0.502 | [8] 0.041 | [9] 0.066

CSNK1G3 isoform 4 (UniProt Q9Y6M4)
inactive: [9] 0.083
